The record followed here is ChEMBL document CHEMBL4513216, “Probing the Open Global Health Chemical Diversity Library for Multistage-Active Starting Points for Next-Generation Antimalarials” (ACS Infect Dis, 2020).

Screen size: about 69,000 compounds; about 8,600 (12%) showed an effect of 50% or more. Shown is part of a subset that was picked to be rich in strong results.

The assay deals with Plasmodium berghei. Description: Screen against P. berghei liver stage (PbLuc), transformed with Luciferase, at 10uM. To be noted: tested at 10 uM. The assay is classed as functional, HepG2.
For `CN(C)C(=O)c1cccc(CN2CCOC(Cn3cccn3)C2)c1` (centres undefined), the INHIBITION is recorded as -2.33%. The result for `O=C(NC1CC1)[C@@H]1CCO[C@@H]2CCN(CCc3ccccc3)C[C@@H]21` reads 27.3%; that for `CC1(c2ccc(Br)cc2)CC(=O)N(CCC#N)C1=O` (centres undefined), -12.2%; that for `CC(=O)Nc1nc(-c2ccc(F)cc2)c[nH]1`, 63.6%. Take `CC(=O)N1CCCC(Cc2cncc(Br)c2)CC1` (centres undefined): the INHIBITION is reported as 54.6%. The result for `Clc1ccc(CN2CCCCC2Cn2cncn2)c2ncccc12` (centres undefined) reads 40.65%; that for `CCn1ncc(S(=O)(=O)N2CCCC3(CC=CNC3=O)C2)c1C` (centres undefined), 46.2%. As for `Cc1cnn(CCCNCc2csc(COc3ccccc3)n2)c1`, the figure is 30.2%; as for `CN(C)CCNCCC(Cc1ccccc1)C1CCOC(C)(C)C1` (centres undefined), 23.1%; as for `COCCN1CCC(CNC(=O)C2(c3ccccc3)CCOCC2)C1` (centres undefined), 5.9%. As for `O=C(CN1C(=O)CCC1=O)N1CCOC2(CCOCC2)C1`, the figure is 32.4%; as for `COc1ncccc1NC(=O)N(Cc1ccc(C(N)=O)cc1)C1CC1`, -35.7%.

In the case of `NC(=O)C(NC(=O)COC1CCCC1)c1ccccc1` (centres undefined), the INHIBITION is reported as 45.3%. The result for `Cc1ccc(C(=O)N2CCO[C@H]3[C@H](OCCN(C)C)CC[C@@H]32)o1` reads -26.1%; that for `COCC1c2nnn(C)c2CCN1C(=O)COc1ccccc1OC` (centres undefined), 53%; that for `Cc1ccc2[nH]c(CNC(=O)C3CC4(CCNCC4)CN3C)nc2c1C` (centres undefined), 66.3%.

Turning to `O=c1[nH]c(-c2ccncc2)ncc1-c1ccnc(NC2CC2)n1`, the INHIBITION came to 18.9%. As for `Cc1nn(CC(O)CN2CCc3ccccc3C2)c(=O)c2ccccc12` (centres undefined), the figure is 18.6%; as for `c1nc2c(c(C3CC3)n1)CCN(CC1CCOC1)CC2` (centres undefined), 13.6%; as for `CCCN(CCC)S(=O)(=O)N(C)Cc1ccncc1`, 53.4%. As for `CN(C)CCN1C(=O)CCC12CCCN(C(=O)N(C)C)CC2` (centres undefined), the figure is 9.97%; as for `COCCNC(=O)NC1CCN(c2cnn(C)c2)C1` (centres undefined), 16%. Turning to `COCC(=O)N1CCc2ccccc2C12CCNCC2`, the INHIBITION was 40.5%. As for `CN1CC2(CCCN(Cc3ccccc3OCC(=O)O)C2)OC1=O` (centres undefined), the figure is 1.37%; as for `Cc1cc(C)c2nc(C)c(C(=O)N3CCC(N4CCCC4)CC3)cc2c1`, 31%.

On to `COc1ccccc1CN1C[C@@H](F)[C@@H](OCc2nc3ncccc3[nH]2)C1`, for which the INHIBITION amounted to 50.7%. As for `Nc1cc2c(nn1)CCN(C(=O)CCC1CCCCC1)C2`, the figure is 62.6%; as for `NC(=O)c1ccnc(N2CCCC(CO)(Cc3ccc(F)cc3)C2)c1` (centres undefined), 43.5%; as for `CN(C)c1ncc(-c2ccc(F)cc2)c(C2CNCCO2)n1` (centres undefined), 15.1%. Regarding `CC(O)CN1CCN(C(=O)c2ccc(CN(C)C)cc2)CC1` (centres undefined), the INHIBITION was 10%. As for `Cc1nc(CCC(=O)NC2CCC2)cc(C2CCNCC2)n1`, the figure is 33.5%. The result for `Cc1ccc(CN(CCN(C)C)Cc2nc3ccccc3[nH]2)s1` reads 36.5%; that for `Cc1ccc2c(n1)N(Cc1csc(C)n1)CCN(C1CCOC1)C2` (centres undefined), 28.2%. As for `CCC(C)Oc1ccc(CNCCNC(C)=O)cc1Cl` (centres undefined), the figure is 60.2%.

For `CCC(=O)Nc1ncn(Cc2cccnc2)n1`, the INHIBITION is given as 61.2%. With `Cc1ccc(C2(O)CCN(Cc3nc(C)n4ccccc34)CC2)nc1`, the INHIBITION amounted to 26.1%. In the case of `CCC(C(=O)N(C)Cc1cc(C2CC2)[nH]n1)n1cccn1` (centres undefined), the INHIBITION is reported as -33.5%. The result for `Cc1cc(-c2nnn(CCNS(C)(=O)=O)n2)ccc1F` reads 31.8%; that for `O=C(O)c1nnn(-c2cccc(C(F)(F)F)c2)c1C1CC1`, 12.9%. Regarding `Cc1nc(CN2CCC3(CC2)C(=O)N(C)CCN3C)cs1`, the INHIBITION stood at 31.5%.

In the case of `CN(Cc1ccc(C(N)=O)cc1)c1ccc(C(F)(F)F)cn1`, the INHIBITION is on record as 1.79%.

On to `CC1COCCN1c1ncnc2sccc12` (centres undefined), for which the INHIBITION stood at 49.1%. The result for `COCCc1noc(C2CCCN(c3nc(N)nc4c3CCCC4)C2)n1` (centres undefined) reads 65.2%; that for `CCOc1cc(C(=O)N2CCCC(n3nc(C)nc3C)C2)ccn1` (centres undefined), -11.9%; that for `Cc1cc(NCC2(O)CCOCC2)nc2ccccc12`, 71.7%. The result for `COC(=O)CCn1ccc(=O)c2ccc(OC)cc21` reads -7.53%; that for `O=c1[nH]c(CN2CCCC(Cn3cncn3)C2)nc2ccccc12` (centres undefined), 21.01%. In the case of `O=C(NC1CCOCC1)c1cccc(C2CCCNC2)c1` (centres undefined), the INHIBITION was 27.7%. With `CCc1n[nH]c(C2CN(CCCS(C)(=O)=O)CCO2)n1` (centres undefined), the INHIBITION is 9.14%. As for `Cn1ncc2c1NC(=O)CC2c1ccc(F)cc1` (centres undefined), the figure is 3.46%. As for `CN1CCN(c2ccc(CO)cc2F)CC1`, the figure is 68.4%; as for `NC1CCCc2c1cnn2-c1cc(F)cc(F)c1` (centres undefined), -19.1%; as for `Cc1cc(CN(CC(N)=O)CC(C)C)no1`, 7.39%. As for `COc1ccc(-c2cc(C3CC3)c(C#N)c(N)n2)cc1F`, the figure is -60.9%; as for `CCc1noc(C(C)N2CCN(C)CC2)n1` (centres undefined), -5.25%. Turning to `CS(=O)(=O)N1C[C@H]2CCCN(Cc3cccs3)[C@H]2C1`, the INHIBITION is 24.6%.

For `O=S1(=O)C[C@@H]2[C@H](C1)N(Cc1ncc[nH]1)CCN2CCCc1ccccc1`, the INHIBITION was 34.275%.

For `COCCC1CCCCN1C(=O)c1coc(COc2ccccc2F)n1` (centres undefined), the INHIBITION is recorded as 29.735%. As for `CC(=O)NCCNC(=O)c1cc(C)ccc1SC1CCCC1`, the figure is 49.9%; as for `CC(C)c1cc(N[C@H](C(N)=O)C(C)C)n2nccc2n1`, 55.2%; as for `CC(=O)c1cccc(S(=O)(=O)NCc2cccnc2N(C)C)c1`, 42%. The result for `CC(C)N(CCCNC(=O)C1CC1)S(C)(=O)=O` reads 5.91%. The result for `CCCn1ncc(CN2C[C@@H]3CCCN3C[C@@H]2Cc2ccccc2)c1C` reads 29.3%. Consider `CCCNC(=O)C1CCN(CC(O)c2ccc(C(F)(F)F)cc2)CC1` (centres undefined), for which the INHIBITION was 51.6%. The result for `CN(CCNC(=O)c1cnc(-c2ccncc2)nc1)S(C)(=O)=O` reads 25.1%; that for `O=C([C@H]1CN(CCc2ccccc2)C[C@H]2OCC[C@@H]12)N1CCCO1`, 8.57%; that for `COc1cc(N2CCCC(c3ncc[nH]3)C2)ncn1` (centres undefined), 28.4%. As for `O=C(Nc1ccc(Cl)cn1)c1nn(C2CCS(=O)(=O)C2)c2c1CCCC2` (centres undefined), the figure is 83.9%. The result for `CCn1c(C)cc(C(=O)N2C[C@@H](C(=O)O)[C@H](c3ccccc3C)C2)c1C` reads 0.33%.
